PubChem BioAssay (EPA / NIEHS)
Activity calls are given as the source filed them. Rule for the calls: active = hit-call score of the fitted dose curve at least 0.9, where 1 is the maximum; inactive = score below 0.9.

Assay: ATG_PXRE_CIS: Attagene CIS-FACTORIAL HepG2 Assay for human Pregnane X Receptor Element (PXRE) (AID 2282957)
Details: HepG2 Attagene CIS-FACTORIAL PXRE reporter, mRNA; actives raise or lower the signal
Method: ATG_CIS is a cell-based, multiplexed-readout assay that uses HepG2, a human liver cell line, with measurements taken at 24 hours after chemical dosing in a 24-well plate.ATG_PXRE_CIS is one of 52 assay component(s) measured or calculated from the ATG_CIS assay. It is designed to make measurements of mRNA induction, a form of inducible reporter, as detected with fluorescence intensity signals by Reverse transcription polymerase chain reaction (RT-PCR) and Capillary electrophoresis technology.Data from the assay component ATG_PXRE_CIS was analyzed into 1 assay endpoint. This assay endpoint, ATG_PXRE_CIS, was analyzed with bidirectional fitting relative to DMSO as the negative control and baseline of activity. Using a type of inducible reporter, measures of mRNA for gain or loss-of-signal activity can be used to understand the reporter gene at the transcription factor-level as they relate to the gene NR1I2. Furthermore, this assay endpoint can be referred to as a primary readout, because this assay has produced multiple assay endpoints where this one serves a reporter gene function. To generalize the intended target to other relatable targets, this assay endpoint is annotated to the nuclear receptor intended target family, where the subfamily is non-steroidal.
Human liver HepG2 cells are transiently transfected with multiple reporter transcription units (MRTUs) in 6-well plates using FuGene 6 reagent (Roche; 3 ml FuGene/1 mg DNA). The MRTU constructs are regulated by a cis-regulating element (promoter). […] A major difference between the CIS and TRANS system is that in CIS activities of endogenous TFs are measured, whereas the TRANS assay evaluates changes in activities of exogenous, chimeric NR-Gal4 proteins. […] At the end of 24 hour incubation, total RNA was isolated using TriZol reagent (Invitrogen). The isolated RNA is then reverse-transcribed using oligo(dT) primer and Mo-MLV reverse transcriptase (Invitrogen) with DNAse I (Ambion) treatment for 30 min. The one-tenth of the produced cDNA was amplified by PCR using Taq DNA polymerase (Invitrogen) and two reporter sequence-specific primers. The PCR products were fluorescently labeled by primer extension with 6-arboxyfluorescein (6-FAM) 5'-labeled reporter sequence-specific primer (2 min at 95 C, 20 s at 68 C and 10 min at 72 C) and these products were digested with 5U of HpaI (New England Biolabs) for 2h at 37 C. The fragments were purified using Qiaquick PCR columns (Qiagen), analyzed on an ABI 3130xL genetic analyzer (Applied Biosystems) with peak positions identified by using a set of X-rhodamine (ROX)-labeled MapMarker1000 molecular weight standards (BioVentures). The raw capillary electrophoresis data was processed using Attagraph software (Attagene).
For `CCCCOC(=O)COc1ccc(Cl)cc1Cl`, the outcome was “inactive”.
In the case of `CCO[Si](CCCN)(OCC)OCC`, the AC50 is reported as 100 µM (active).
In the case of `O=C(O)Cc1c[nH]c2ccccc12`, the AC50 is reported as 35.4 µM (active).
With `CCCCCCOC(=O)CCCCCCCC(=O)OCCCCCC` the AC50 was 71.6 µM (active).
In the case of `COC(=O)CCSCCC(=O)OC`, the outcome is reported as “inactive”.
With `CC/C=C\CCCCCO` the AC50 was 78.4 µM (active).
With `COc1cccc(OC)c1C(=O)O` the outcome was “inactive”.
In the case of `CCCCCC[C@@H](O)C/C=C\CCCCCCCC(=O)O`, the outcome is reported as “inactive”.
For `CCCCCCC(O)CCCCCCCCCCC(=O)OC` (stereo not given), the AC50 was 27.5 µM (active).
In the case of `CCCCCCCCCCCCCC`, the outcome is reported as “inactive”.
In the case of `CN1CCCC1`, the outcome is reported as “inactive”.
For `c1ccc(CNc2ncnc3nc[nH]c23)cc1`, the outcome was “inactive”.
With `C1=CCC=C1` the outcome was “inactive”.
In the case of `CC(C)CC(=O)CC(C)C`, the outcome is reported as “inactive”.
In the case of `CCOC(=O)CC(=O)OCC`, the outcome is reported as “inactive”.
With `CC(C)=CCOC(=O)c1ccccc1` the outcome was “inactive”.
For `CC(C)(Oc1ccc(Cl)cc1)C(=O)O`, the outcome was “inactive”.
With `CC/C=C\CC1=C(C)CCC1=O` the AC50 was 6.38 µM (active).
In the case of `O=S(=O)(O)c1cccc2ccccc12`, the outcome is reported as “inactive”.
In the case of `Cc1cc2nc3c(=O)[nH]c(=O)nc-3n(C[C@H](O)[C@H](O)[C@H](O)CO)c2cc1C`, the AC50 is reported as 47.2 µM (active).
With `CC(C)(C)NC(=O)[C@@H]1CN(Cc2cccnc2)CCN1C[C@@H](O)C[C@@H](Cc1ccccc1)C(=O)N[C@H]1c2ccccc2C[C@H]1O` the AC50 was 19.6 µM (active).
In the case of `O=C(OCc1ccccc1)c1ccccc1`, the AC50 is reported as 26.4 µM (active).
In the case of `CCCCCCCCCC/C=C/C1CC(=O)OC1=O` (stereo not given), the outcome is reported as “inactive”.
For `CC(=O)OC(C)(C)Cc1ccccc1`, the outcome was “inactive”.
For `CCCCCCC1CCCC(=O)O1` (stereo not given), the AC50 was 37.5 µM (active).
With `COC(=O)/C=C\C(=O)OC` the AC50 was 6.26 µM (active).
In the case of `CCCC(=O)OC/C=C(\C)CCC=C(C)C`, the AC50 is reported as 22.7 µM (active).
For `CC1(C)S[C@@H]2[C@H](NC(=O)[C@H](N)c3ccccc3)C(=O)N2[C@H]1C(=O)O`, the outcome was “inactive”.
In the case of `CN(C)CCC(c1ccc(Cl)cc1)c1ccccn1` (stereo not given), the outcome is reported as “inactive”.
For `NCc1ccccc1`, the outcome was “inactive”.
For `O=C(Oc1ccccc1)c1ccccc1`, the outcome was “inactive”.
With `CO[Si](CCCNCCN)(OC)OC` the AC50 was 37.3 µM (active).
With `CCCC(=O)OC` the outcome was “inactive”.
For `CC1=CCCC(C)(C)C12CCC(C)O2` (stereo not given), the AC50 was 1.28 µM (active).
For `O=C1NC(=O)C2CC=CCC12` (stereo not given), the outcome was “inactive”.
With `CCOc1ccc2c(c1)C(C)CC(C)(C)N2` (stereo not given) the AC50 was 2 µM (active).
For `Oc1ccc(Cl)cc1C1CCCC1`, the AC50 was 7.76 µM (active).
In the case of `O=C(O)c1ccccc1C(=O)O`, the AC50 is reported as 28.3 µM (active).
In the case of `Oc1ccc(Oc2ccccc2)cc1`, the AC50 is reported as 26.4 µM (active).
With `CNC[C@H](O)[C@@H](O)[C@H](O)[C@H](O)CO` the AC50 was 26 µM (active).
